Test results from ChEMBL document CHEMBL1961873, “Compounds: GSK PKIS; Assays: Nanosyn kinase panel” (2012).

Tests used:
[1] = target: Ribosomal protein S6 kinase alpha-6 (Homo sapiens) (UniProt Q9UK32); conditions: at 1 µM;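 note: each value is a mean inhibition of RSK4 from a GSK PKIS panel screen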
[2] = target: T1, Serine/threonine-protein kinase Sgk1 (Homo sapiens) (UniProt O00141); conditions: at 0.1 µM
T1 sequence (whole entry): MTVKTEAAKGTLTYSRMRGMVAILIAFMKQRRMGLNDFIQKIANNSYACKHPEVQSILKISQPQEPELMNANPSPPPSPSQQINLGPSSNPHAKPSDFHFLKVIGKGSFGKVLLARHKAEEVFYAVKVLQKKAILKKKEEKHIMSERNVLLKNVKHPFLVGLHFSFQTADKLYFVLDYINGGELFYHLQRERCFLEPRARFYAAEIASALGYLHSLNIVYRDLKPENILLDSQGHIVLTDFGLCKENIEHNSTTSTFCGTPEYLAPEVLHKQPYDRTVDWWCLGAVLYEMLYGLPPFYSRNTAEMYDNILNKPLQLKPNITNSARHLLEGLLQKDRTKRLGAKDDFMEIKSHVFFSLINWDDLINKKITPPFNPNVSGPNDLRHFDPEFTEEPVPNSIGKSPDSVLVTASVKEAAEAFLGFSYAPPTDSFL

[3] = target: T1, Serine/threonine-protein kinase Sgk1 (Homo sapiens); conditions: at 1 µM
[4] = target: T2, Serine/threonine-protein kinase Sgk2 (Homo sapiens) (UniProt Q9HBY8); conditions: at 0.1 µM
T2 sequence (whole entry): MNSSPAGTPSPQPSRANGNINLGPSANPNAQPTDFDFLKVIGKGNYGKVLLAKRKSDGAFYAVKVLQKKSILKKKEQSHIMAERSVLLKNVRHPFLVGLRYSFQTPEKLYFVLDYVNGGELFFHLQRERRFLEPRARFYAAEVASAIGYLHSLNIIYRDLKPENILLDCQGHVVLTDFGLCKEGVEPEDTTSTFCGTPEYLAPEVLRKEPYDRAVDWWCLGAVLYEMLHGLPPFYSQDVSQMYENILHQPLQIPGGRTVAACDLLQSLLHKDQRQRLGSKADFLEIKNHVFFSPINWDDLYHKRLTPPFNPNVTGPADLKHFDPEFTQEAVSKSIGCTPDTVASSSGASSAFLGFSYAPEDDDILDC

[5] = target: T2, Serine/threonine-protein kinase Sgk2 (Homo sapiens); conditions: at 1 µM
[6] = target: T3, Serine/threonine-protein kinase Sgk3 (Homo sapiens) (UniProt Q96BR1); conditions: at 0.1 µM
T3 sequence (whole entry): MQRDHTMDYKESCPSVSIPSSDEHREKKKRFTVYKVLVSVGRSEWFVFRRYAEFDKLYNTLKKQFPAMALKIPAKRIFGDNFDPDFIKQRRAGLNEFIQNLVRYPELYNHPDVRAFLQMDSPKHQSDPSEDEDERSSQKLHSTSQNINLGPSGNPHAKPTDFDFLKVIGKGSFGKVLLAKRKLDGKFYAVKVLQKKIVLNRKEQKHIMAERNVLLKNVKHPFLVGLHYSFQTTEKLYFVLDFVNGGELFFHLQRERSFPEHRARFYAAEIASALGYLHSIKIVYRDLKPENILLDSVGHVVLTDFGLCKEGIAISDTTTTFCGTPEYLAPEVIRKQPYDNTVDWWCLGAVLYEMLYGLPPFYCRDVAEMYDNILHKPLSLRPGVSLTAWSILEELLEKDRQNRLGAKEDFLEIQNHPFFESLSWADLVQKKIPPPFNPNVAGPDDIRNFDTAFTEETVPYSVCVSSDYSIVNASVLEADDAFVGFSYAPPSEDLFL

[7] = target: T3, Serine/threonine-protein kinase Sgk3 (Homo sapiens); conditions: at 1 µM
[8] = target: 5'-AMP-activated protein kinase catalytic subunit alpha-1 (Homo sapiens) (UniProt Q13131); conditions: at 0.1 µM
[9] = target: 5'-AMP-activated protein kinase catalytic subunit alpha-1 (Homo sapiens) (UniProt Q13131); conditions: at 1 µM
[10] = target: 5'-AMP-activated protein kinase catalytic subunit alpha-2 (Homo sapiens) (UniProt P54646); conditions: at 0.1 µM;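 note: mean inhibition measured on the AMPK complex of alpha2, beta1 and gamma1 subunits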
Chain of 5'-AMP-activated protein kinase catalytic subunit alpha-2 (Homo sapiens) (P54646 whole entry, looked up): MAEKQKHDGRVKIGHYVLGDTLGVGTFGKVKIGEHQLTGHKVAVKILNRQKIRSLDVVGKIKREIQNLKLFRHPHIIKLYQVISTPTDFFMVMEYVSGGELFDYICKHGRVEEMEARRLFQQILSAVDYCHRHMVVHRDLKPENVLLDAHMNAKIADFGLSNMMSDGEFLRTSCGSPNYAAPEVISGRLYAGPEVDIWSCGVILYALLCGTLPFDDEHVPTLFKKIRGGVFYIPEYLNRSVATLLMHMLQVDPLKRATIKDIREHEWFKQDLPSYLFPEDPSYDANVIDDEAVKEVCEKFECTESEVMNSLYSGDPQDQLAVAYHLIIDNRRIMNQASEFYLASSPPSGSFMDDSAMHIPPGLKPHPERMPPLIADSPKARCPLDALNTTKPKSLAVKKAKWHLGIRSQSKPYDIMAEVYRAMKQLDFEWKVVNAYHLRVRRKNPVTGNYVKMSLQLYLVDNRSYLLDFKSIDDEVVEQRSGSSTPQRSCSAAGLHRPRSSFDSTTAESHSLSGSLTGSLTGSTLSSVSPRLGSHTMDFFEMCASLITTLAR

Chain of Ribosomal protein S6 kinase alpha-6 (Homo sapiens) (Q9UK32 whole entry): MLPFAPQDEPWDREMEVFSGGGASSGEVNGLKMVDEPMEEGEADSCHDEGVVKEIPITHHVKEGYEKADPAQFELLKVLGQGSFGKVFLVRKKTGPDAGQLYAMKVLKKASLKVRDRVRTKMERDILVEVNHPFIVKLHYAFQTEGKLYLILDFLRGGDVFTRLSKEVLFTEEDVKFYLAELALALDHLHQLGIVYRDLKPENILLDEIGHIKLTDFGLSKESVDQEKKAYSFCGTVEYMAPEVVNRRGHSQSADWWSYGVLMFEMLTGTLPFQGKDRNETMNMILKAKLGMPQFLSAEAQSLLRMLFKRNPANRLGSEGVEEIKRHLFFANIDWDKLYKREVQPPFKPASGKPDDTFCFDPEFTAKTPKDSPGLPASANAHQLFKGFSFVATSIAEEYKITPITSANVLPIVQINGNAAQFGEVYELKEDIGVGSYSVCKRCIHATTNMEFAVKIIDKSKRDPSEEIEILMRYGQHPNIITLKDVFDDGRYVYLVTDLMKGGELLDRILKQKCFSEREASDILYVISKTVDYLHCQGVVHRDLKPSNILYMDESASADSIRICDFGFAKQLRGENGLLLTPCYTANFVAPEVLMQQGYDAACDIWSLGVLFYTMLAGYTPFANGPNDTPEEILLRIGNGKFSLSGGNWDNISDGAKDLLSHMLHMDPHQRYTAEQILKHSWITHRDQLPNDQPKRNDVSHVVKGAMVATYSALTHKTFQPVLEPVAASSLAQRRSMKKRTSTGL
Chain of 5'-AMP-activated protein kinase catalytic subunit alpha-1 (Homo sapiens) (Q13131 whole entry, looked up): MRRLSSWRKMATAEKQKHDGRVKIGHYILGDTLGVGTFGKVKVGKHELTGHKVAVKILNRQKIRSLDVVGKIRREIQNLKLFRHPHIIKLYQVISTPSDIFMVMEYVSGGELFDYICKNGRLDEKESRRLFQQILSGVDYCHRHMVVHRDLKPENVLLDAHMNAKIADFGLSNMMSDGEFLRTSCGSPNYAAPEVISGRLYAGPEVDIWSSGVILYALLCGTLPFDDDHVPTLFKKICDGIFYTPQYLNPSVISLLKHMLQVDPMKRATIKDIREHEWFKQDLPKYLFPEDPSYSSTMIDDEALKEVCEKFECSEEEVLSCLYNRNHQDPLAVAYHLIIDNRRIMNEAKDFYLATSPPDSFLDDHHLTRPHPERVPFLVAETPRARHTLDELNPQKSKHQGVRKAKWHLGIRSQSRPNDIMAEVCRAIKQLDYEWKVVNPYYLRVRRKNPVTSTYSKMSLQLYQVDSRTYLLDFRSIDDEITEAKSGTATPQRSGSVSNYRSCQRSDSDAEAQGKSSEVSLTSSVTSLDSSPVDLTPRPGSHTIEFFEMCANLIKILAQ

Row | Compound | inhibition [1] [%] | inhibition [2] [%] | inhibition [3] [%] | inhibition [4] [%] | inhibition [5] [%] | inhibition [6] [%] | inhibition [7] [%] | inhibition [8] [%] | inhibition [9] [%] | inhibition [10] [%]
1 | [O-][S+]1CCN(Cc2ccc(-c3ccc4ncnc(Nc5ccc(OCc6cccc(F)c6)c(Cl)c5)c4c3)o2)CC1 | 1.89 | 3.42 | 4 | -0.64 | 2.65 | 4.53 | 3.72 | 3.59 | 5.6 | 5.66
2 | NC(=O)c1sc(-n2cnc3ccc(C(F)(F)F)cc32)cc1OCc1ccccc1Br | 2.19 | 3.07 | 4.04 | -0.91 | 3.21 | 3.83 | 4.65 | 2.58 | 4.41 | 3.14
3 | Fc1ccc(-c2nn3ccccc3c2-c2ccncc2)cc1 | 2.09 | 0.19 | 3.23 | 3.79 | 3.17 | 3.25 | 5.79 | 1.13 | -0.08 | 1.39
4 | Nc1ncc(-c2cccc(S(N)(=O)=O)c2)c2scc(-c3ccc(F)c(Cl)c3)c12 | 3.24 | 2.77 | 2.35 | -0.69 | 4.55 | 3.54 | 0.56 | 3.66 | 4.69 | 0.92
5 | CCn1c(-c2nonc2N)nc2c(C#CC(C)(C)O)nc(OC[C@H](N)c3ccccc3)cc21 | 7.07 | 1.86 | 3.49 | 5.31 | 13.4 | 31.1 | 57.7 | 17.7 | 65.7 | 4.97
6 | CCN1CCC(CC(=O)Nc2n[nH]c3nnc(-c4cccc(F)c4F)cc23)CC1 | 1.38 | 0.53 | 0.29 | -3.94 | 1.93 | 0.82 | 4.18 | 2.47 | 3.36 | 2.36
7 | CC(C)COC(=O)c1ccc2c(c1)/C(=C/Nc1ccc(S(N)(=O)=O)cc1)C(=O)N2 | 39.3 | 1.25 | 19 | 1.33 | 1.89 | 1.37 | 3.19 | 23.4 | 72.3 | 5.83
8 | Clc1ccc(-c2nn3ncccc3c2-c2ccnc(Nc3ccccc3)n2)cc1 | 1.59 | 3.14 | 1.09 | 1.58 | 0.53 | 1.92 | -1.01 | 0.45 | 0.54 | 1.86
9 | CNC(=O)c1cncc(/C=C/c2ccccc2Cl)c1 | 0.65 | 0.52 | 3.45 | 3.22 | 1.73 | 2.89 | 3.36 | 1.03 | 2.25 | -2.07
10 | Cc1cccc2c1NC(=O)/C2=N\Nc1ccc(S(N)(=O)=O)cc1 | 2.27 | 0.42 | 3.23 | 2.93 | 3.69 | 0.3 | -0.24 | 2.8 | 4.3 | 0.95
11 | CCOc1ccc2c(-c3ccnc(Nc4cccc(C(F)(F)F)c4)n3)cnn2n1 | -0.99 | 1.25 | 0.13 | 2.25 | 0.87 | 0.95 | 2.4 | 2.48 | 2.09 | 0.22
12 | CS(=O)(=O)CCNCc1ccc(-c2ccc3ncnc(Nc4ccc(OCc5ccccc5)c(C(F)(F)F)c4)c3c2)o1 | 0.75 | 3.38 | 3.03 | 1.55 | 1.26 | 2.51 | 4.06 | 3.06 | 2.92 | -6.64
13 | Nc1nc(-c2cccc(Cl)c2)c(-c2ccc3ncccc3n2)s1 | 2.73 | 4.41 | 5.86 | 2.07 | 3.59 | 4.35 | 6.98 | 3.09 | 5.53 | 3.05
14 | CCn1cc(-c2ccnc3[nH]ccc23)c(-c2cccc(NC(=O)Nc3ccc(OCc4ccccc4)cc3)c2)n1 | -1.2 | 0.59 | -1.2 | -1.32 | -1.47 | -0.3 | -0.15 | 1.13 | 1.82 | 0.63
15 | FC(F)(F)c1cccc(-c2nn3ncccc3c2-c2ccnc(Nc3ccc4c(c3)OCCO4)n2)c1 | 2.56 | 1.35 | 1.1 | -3.49 | 0.76 | 5.14 | 1.47 | 1.41 | 0.35 | 0.93
16 | COc1cc(/C=N/Nc2ncnc3[nH]ncc23)ccc1O | 13.3 | 13 | 54.4 | 6.14 | 19.9 | 3.82 | 5.26 | 5.24 | 20.5 | 2.66
17 | COc1cc(Nc2nccc(Nc3ccc4c(C)n[nH]c4c3)n2)cc(OC)c1OC | 2.74 | 3.49 | 5.3 | -0.28 | -0.14 | 2.13 | 1.07 | 1.6 | 1.71 | 2.15

Row | Compound | inhibition [1] [%] | inhibition [2] [%] | inhibition [3] [%] | inhibition [4] [%] | inhibition [5] [%] | inhibition [6] [%] | inhibition [7] [%] | inhibition [8] [%] | inhibition [9] [%] | inhibition [10] [%]
18 | COc1cccc(-n2ncc3c(N/N=C/c4ccc(F)cc4)ncnc32)c1 | 1.84 | 4.27 | 5.6 | 2.15 | 0.76 | 4.84 | 3.63 | 3.38 | 5.57 | -0.09
19 | c1ccc(-c2nc3n(c2-c2ccc4c(c2)OCO4)CCC3)nc1 | 0.77 | 1.69 | 3.45 | 2.66 | 2.94 | 2.37 | 3.36 | 1.01 | 2.34 | 3.38
20 | COc1cc2ncn(-c3cc(OCc4ccccc4C(F)(F)F)c(C(=O)N(C)C)s3)c2cc1OC | 0.1 | 0.62 | 1.02 | 1.9 | -0.51 | 0.08 | -0.88 | -0.68 | -0.02 | -0.26
21 | Cc1cccc(Nc2ncc(-c3ccccc3)o2)c1 | 2.13 | 1.63 | 2.62 | 3.96 | 2.16 | 0.65 | 1.3 | 3.82 | 4.04 | 4.67
22 | CC(=O)Nc1cccc(C#Cc2cncnc2Nc2ccc(OCc3cccc(F)c3)c(Cl)c2)c1 | 1.39 | 3.01 | 2.43 | -0.35 | 2.06 | 2.61 | -0.92 | 1.72 | -0.52 | 2.44
23 | CCn1c(-c2nonc2N)nc2cnc(Oc3cccc(NC(=O)c4ccc(N(C)C)cc4)c3)cc21 | 15.2 | 9.87 | 49.7 | 16.3 | 61.9 | 43.8 | 83.5 | 1.59 | 2.17 | 2.3
24 | CCNC(=O)O[C@H]1CN[C@H](C#Cc2cc3ncnc(Nc4ccc(OCc5cccc(F)c5)c(Cl)c4)c3s2)C1 | 2.88 | 2.25 | -0.58 | 8.05 | 5.53 | 4.38 | -0.29 | 2.46 | 2.35 | 0.44
25 | N#Cc1c(NC(=O)CN2CCOCC2)sc2c1CCCC2 | 1.35 | 0.28 | 5.76 | 2.3 | 4.38 | 3.14 | 4.05 | 3.31 | 4.25 | 1.66
26 | N#Cc1c(NC(=O)c2ccc(F)cc2)sc2c1CCCC2 | 0.81 | 0.29 | 2.65 | -3.36 | 0.76 | -0.34 | 1.54 | 1.88 | 1.54 | 0.31
27 | CNC(=O)c1cc(-c2ccc(F)cc2)cc(-c2ccc(S(=O)(=O)N3CCCC3)cc2)c1N | 1.28 | 2.26 | 1.89 | 2.87 | 0.33 | 2.62 | 3.57 | 1.77 | 2.03 | 6.28
28 | NS(=O)(=O)c1ccc(Nc2ncc(-c3ccccc3)o2)cc1 | 4.32 | 2.77 | 13 | 2.15 | 10.4 | 1.86 | 2.86 | 4.14 | 11.5 | 1.03
29 | CCCN1CCC(c2ccc(Nc3nc(Nc4cc(F)ccc4C(N)=O)c4cc[nH]c4n3)c(OC)c2)CC1 | 63.4 | 3.17 | 13.8 | 4.48 | 5.14 | 3.22 | 4.03 | 5.5 | 26.9 | 3.42
30 | COC(=O)Nc1nc2ccc(Oc3ccc(NC(=O)Nc4cccc(Cl)c4)cc3)cc2[nH]1 | -1.02 | 0.53 | 0.15 | 1.28 | -2.41 | 0.38 | 0.61 | 0.94 | 0.58 | 1.29
31 | COc1ccc2c(-c3ccnc(Nc4cccc(OC(F)(F)F)c4)n3)cnn2n1 | 3.03 | 3.35 | 2.06 | 6.82 | 9.02 | 5.66 | 4.44 | 4.09 | 7.03 | -7
32 | NS(=O)(=O)c1ccc(N/N=C2\C(=O)Nc3ccc4ncccc4c32)cc1 | 55.5 | 10.6 | 50 | -0.23 | 21.3 | 1.63 | 10.2 | 54.8 | 82.7 | 28.9
33 | O=C(Nc1n[nH]c2cc(-c3ccc(F)cc3)ccc12)C1CC1 | 4.8 | 2.59 | 3.89 | 3.3 | 6.36 | 3.83 | 8.97 | 1.21 | 4.56 | 3.71
34 | CN1CCC(n2cnc(-c3ccc(F)cc3)c2-c2ccnc(N)n2)CC1 | 3.17 | 2.03 | 5.81 | 0.15 | 7.47 | 2.25 | 2.99 | 2.2 | 7.91 | -1.23
